Bioassay records (PubChem BioAssay)
Rows were chosen to be rich in hits. Some 19% of all compounds tested hit in one or more screens of this group.
TDP1 cell CPT – growth inhibition of DT40 Tdp1-/-;hTDP1 cells with camptothecin (screen for TDP1 inhibitors); chicken DT40 Tdp1-/-;hTDP1 cells + 20 nM CPT, ATP luminescence, 48 h; Potency, µM (highest dose often 46.2 µM), actives largely listed as inhibitors; 420,000 tested, 12% active; AID 686979; further: nearly all actives have a fitted effect of over 55% in size
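Cell growth measured by CellTiter-Glo luminescence after a minimum 48 h, 37 C compound exposure with 20 nM CPT in Tdp1-knockout DT40 cells stably expressing hTDP1, seeded 400/well; qHTS titration format.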
HT1080 IDH1KD tx – kills HT-1080 cells with IDH1 knockdown | HT-1080 IDH1 knockdown viability, ATP luminescence, 48 h | Potency, µM (doses to about 46.1 µM), usual class: cytotoxic | 360,000 tested, 2% active
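% activity derives from luminescence (CellTiter-Glo), normalised to DMSO and no-cell wells. HT-1080-IDH1KD cells, 750/well, had 48 h compound exposure at 37 °C.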
HT1080NT lethal – kills 2HG-producing HT-1080-NT fibrosarcoma cells; 360,000 tested, 1.6% active; Potency, µM (top dose mostly 46.1 µM), hits mostly cytotoxic; HT-1080-NT fibrosarcoma viability, CellTiter-Glo ATP luminescence, 48 h; AID 686970;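 further: NT is the 2HG producing partner of a matched IDH1 knockdown line; nearly all actives have a fitted effect of over 55% in size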
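Fibrosarcoma NT cells, 750 per well in 5% FBS RPMI, were exposed to compound for 48 hours. Viability: CellTiter-Glo luminescence.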
TDP1 cell noCPT – qHTS for Inhibitors of human tyrosyl-DNA phosphodiesterase 1 (TDP1): qHTS in cells in absence of CPT | DT40 Tdp1-/- hTDP1 cells, no CPT, ATP luminescence, 48 h | 420,000 tested, 15% active | Potency, µM (doses to about 46.2 µM), hits mostly inhibitors; further: nearly all actives have a fitted effect of over 55% in size
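Luminescent ATP content (CellTiter-Glo) served as the growth readout. Knockout chicken DT40 cells expressing human TDP1 were exposed to compounds without camptothecin for a minimum 48 hr at 37 °C.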
IL1B secr inh – blocks inflammasome-driven IL-1 beta release. activity change, % at 57.5 µM. AID 743279. THP-1 LPS/ATP IL-1B secretion, AlphaLISA, 16 h; active compounds read low. 360,000 tested, 4.7% active; in the data active means activity change below about -50%; inconclusive means mostly about -30% to -49%
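THP-1 cells pretreated 1 hr with compounds (up to 57.5 uM final), then stimulated with LPS (250 ng/mL final) plus ATP (1.25 mM final); secreted IL-1B measured by AlphaLISA after 16 hr, decreased signal indicating inhibition.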
A number is an active result; – = inactive; ? = inconclusive; · = no result given. Unless noted, the call rests on the fitted dose curve; in most records, active means well fitted curve in the direction sought with a large enough effect; inconclusive means small, poorly fitted or top-dose-only effect, or another doubt; inactive means no such curve, though single readings can be large; an effect the other way counts as inactive or inconclusive.

SMILES	TDP1 cell CPT	HT1080 IDH1KD tx	HT1080NT lethal	TDP1 cell noCPT	IL1B secr inh
CN(C)S(=O)(=O)c1ccc(-c2csc(N/N=C/c3ccc(O)cc3)n2)cc1	0.92µM	4.1µM	9.2µM	0.65µM	-103
CC(=O)NCCNC(=O)CCNC(=O)c1ccc(Cl)cc1	–	–	–	–	–
Cc1cc(C(F)(F)F)c(C#N)c(SCC(=O)Nc2nc3ccccc3s2)n1	?	18µM	?	18µM	–
Cc1ccc2nc(-c3ccc4c(c3)OCCO4)cn2c1	1.3µM	2.3µM	3.7µM	1.6µM	–
CCCCC/C=C\C/C=C\CCCCCCCC(=O)NC(C)c1ccccc1 (stereo not given)	–	·	·	–	·
CCc1nn(-c2ccccc2)c2c1-c1cc(OC)c(OC)cc1C1(N2)C(=O)Nc2ccccc21 (stereo not given)	?	–	–	?	–
N#Cc1cn(-c2cccc(C(F)(F)F)c2)c(=O)[nH]c1=O	–	–	–	–	–
CCOC(=O)C1(Cc2cccc(OC)c2)CCN(Cc2cnc(C)s2)CC1	–	–	–	?	–
CCc1ccccc1Nc1nn2c(=O)c3ccc(C(=O)NCc4ccc(C)cc4)cc3nc2s1	?	·	·	8.2µM	·
O=C(N/N=C/c1cc([N+](=O)[O-])ccc1O)Nc1ccccc1	?	16µM	?	?	–
CCCCCn1c(=O)[nH]c2cc(C(=O)NCc3ccc4c(c3)OCO4)ccc2c1=O	–	–	–	–	–
CC(C)(C)c1ccc(C(=O)N2CCC2(C)C(=O)Nc2cccc(C#N)c2)cc1 (stereo not given)	16.4µM	?	?	16.4µM	–
O=C(CNS(=O)(=O)c1ccc([N+](=O)[O-])cc1)N/N=C/c1ccc(O)cc1O	?	?	?	?	–
Cc1ccccc1NC(=O)c1cccc2c1C(=O)N(C1CCCCC1)C2	?	–	–	?	–
C[C@@H]1C[C@H]2[C@@H]3C[C@H](F)C4=CC(=O)C=C[C@]4(C)[C@@]3(Cl)[C@@H](O)C[C@]2(C)[C@H]1C(=O)COC(=O)C(C)(C)C	–	?	?	?	?
CCCCOc1ncnc2c1[nH]c1ccc(C)cc12	?	4.61µM	?	20.6µM	·
CCc1ccc(C(C(=O)NC2CCCC2)N(C(=O)/C=C/C(=O)Nc2cc(C)on2)c2ccccc2C)cc1 (stereo not given)	16µM	–	–	16µM	-63
CCOC(=O)c1c(C)[nH]c(C)c1C(=O)COC(=O)/C=C/c1ccc(OC)cc1	7.31µM	14.6µM	?	8.2µM	–
O=C(CCc1nnc(CCc2c[nH]c3ccccc23)o1)NC1CCC1	?	–	–	?	–
Cc1cccc(N2CC(O)(c3cccs3)[N+]3=C2CCCC3)c1C (stereo not given)	?	–	–	21µM	–
CCOC(=O)c1nn(-c2ccc(Br)cc2)cc1C(=O)c1cccc2ccccc12	8.2µM	?	–	16.4µM	–
CC(=O)NC(CC(=O)Nc1nc(-c2ccc(N(C)S(C)(=O)=O)cc2)cs1)c1ccccc1 (stereo not given)	20.6µM	–	–	16.4µM	?
O=C1Nc2ccc([N+](=O)[O-])cc2OC1CCN1CCN(Cc2ccccc2)CC1 (stereo not given)	–	–	?	?	–
COc1ccc(C2=Nc3ccccc3N(C(=O)Cc3cc(OC)cc(OC)c3)C2C(=O)NC(C)C)cc1 (stereo not given)	?	–	–	–	–
O=S(=O)(Nc1cccc2ccccc12)c1ccccc1	–	–	–	–	–
SMILES	TDP1 cell CPT	HT1080 IDH1KD tx	HT1080NT lethal	TDP1 cell noCPT	IL1B secr inh
c1ccc(-c2csc3ncnc(NCC4COc5ccccc5O4)c23)cc1 (stereo not given)	0.73µM	–	–	0.92µM	–
CCC(=O)c1ccc(OCCN2CCOCC2)cc1	–	–	–	–	–
CCOC(=O)c1nn(-c2ccccc2)c(-c2ccccc2)c1C(=O)c1ccccc1	?	–	–	?	–
COc1cc(/C=C(\C#N)C(=O)NC2CCCCC2)ccc1OCc1ccc(C(=O)O)cc1	?	–	?	–	–
COc1cc(C2CC(=O)c3c([nH]c(C(=O)OCc4ccc(C)cc4)c3C)C2)cc(OC)c1OC (stereo not given)	1.46µM	·	·	0.92µM	·
COc1ccccc1-n1c(C)cc(/C=C2\C(=N)N3N=C(CC(=O)N4CCOCC4)SC3=NC2=O)c1C	18µM	–	–	?	–
COc1ccc(-c2noc(CSc3nnc(-c4ccncc4)n3-c3ccc(C)cc3)n2)cc1OC	16µM	·	·	–	·
COc1ccc(-c2cn(-c3ccc(C)cc3C)c(=O)[nH]2)cc1OC	15µM	–	–	?	–
CCNC(=O)C1CCCN(C(=O)c2cccc(OC(F)(F)F)c2)CC1 (stereo not given)	?	–	–	?	–
CN(CC(=O)NC(=O)NCc1ccco1)Cc1nc2ccccc2c(=O)[nH]1	4.6µM	11µM	?	1.6µM	–
O=C(O)CN1C(=O)C(=O)N(Cc2ccc(C(F)(F)F)cc2)C1=O	–	–	–	–	–
Cc1ccccc1OCC(=O)NCC(=O)OC(c1ccccc1)c1ccccc1	–	·	·	–	·
COc1ccc(CNC(=S)Nc2ccc3nc(N4CCOCC4)cc(C)c3c2)cc1	21µM	–	–	?	–
COc1ccc(CN(C)C(=O)C2CCN(S(=O)(=O)c3cccs3)CC2)cc1F	?	–	–	?	–
C=CCOc1ccc(NC(=O)C(=O)NCCCn2ccnc2)cc1	–	–	–	–	–
